Test results taken from PubChem BioAssay (EPA / NIEHS).
Calls of active or inactive are those of the source. How the source made its calls: active means hit-call score of the fitted dose curve at least 0.9, where 1 is the maximum; inactive means score below 0.9.

How the values were obtained:
[1] = target: Bile acid receptor (Homo sapiens) (UniProt Q96RI1); assay: ATG_IR1_CIS: Attagene CIS-FACTORIAL HepG2 Assay for human Nuclear Receptor Subfamily 1 Group H Member 4 (NR1H4), IR1 submotif (AID 2282946); details: IR1 reporter transcription, actives raise or lower the signal
Sequence of Bile acid receptor (Homo sapiens) (Q96RI1 whole entry, looked up): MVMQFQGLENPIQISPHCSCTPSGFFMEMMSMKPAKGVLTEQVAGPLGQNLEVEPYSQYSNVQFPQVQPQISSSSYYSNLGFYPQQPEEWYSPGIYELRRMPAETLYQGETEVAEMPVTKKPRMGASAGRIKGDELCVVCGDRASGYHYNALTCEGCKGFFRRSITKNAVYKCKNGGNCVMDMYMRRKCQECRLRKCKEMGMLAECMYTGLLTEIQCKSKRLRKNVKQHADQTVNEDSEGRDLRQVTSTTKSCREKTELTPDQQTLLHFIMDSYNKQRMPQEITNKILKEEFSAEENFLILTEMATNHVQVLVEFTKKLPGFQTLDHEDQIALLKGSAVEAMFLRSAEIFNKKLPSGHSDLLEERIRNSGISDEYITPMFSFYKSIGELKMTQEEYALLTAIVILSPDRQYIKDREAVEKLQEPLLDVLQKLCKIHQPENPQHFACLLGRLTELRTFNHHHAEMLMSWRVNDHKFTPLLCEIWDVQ
Procedure, shortened: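 HepG2 cells transiently transfected with multiple cis-promoter-driven reporter units to measure endogenous transcription factor activity; 24 h exposure. Reporter mRNA read by RT-PCR, FAM labelling, HpaI digestion and capillary electrophoresis. Bidirectional fit versus DMSO.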

[2] = ATG_GRE_CIS: Attagene CIS-FACTORIAL HepG2 Assay for human Glucocorticoid Response Elements (GRE) (AID 2282947); details: HepG2 GRE cis-reporter, Attagene multiplex mRNA; actives raise or lower the signal
Procedure, shortened: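 Transiently transfected HepG2 cells carrying GRE cis-reporter units (endogenous TF activity) dosed 24 h; reporter mRNA quantified by RT-PCR, 6-FAM labelling, HpaI digestion and capillary electrophoresis. Bidirectional fit versus DMSO baseline.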

[3] = ATG_ISRE_CIS: Attagene CIS-FACTORIAL HepG2 Assay for human Interferon Regulatory Factor 1 (IRF1) binding to an Interferon-Stimulated Response Element (ISRE) (AID 2282948); details: HepG2 ISRE cis-reporter (Attagene), mRNA transcription readout; actives raise or lower the signal
Procedure, shortened: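 Transfected HepG2 (multiple reporter transcription units, cis elements) dosed 24 h. RNA → oligo(dT) RT → PCR → 6-FAM primer extension → HpaI → CE. DMSO = negative control/baseline.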

[4] = ATG_M_32_CIS: Attagene CIS-FACTORIAL HepG2 Assay for M32 Transcription Factor (Internal Marker) (AID 2282949); details: HepG2 Attagene cis-factorial M32 reporter, mRNA; actives raise or lower the signal;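 further: background control marker of the multiplexed CIS panel rather than a real target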
Procedure, shortened: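 HepG2 cells transiently transfected with multiplexed cis-regulated reporter units, dosed 24 h. Reporter mRNA quantified by RT-PCR, 6-FAM labelling, HpaI digestion and capillary electrophoresis; bidirectional fit vs DMSO.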

[5] = ATG_M_06_CIS: Attagene CIS-FACTORIAL HepG2 Assay for M06 Transcription Factor (Internal Marker) (AID 2282950); details: HepG2 Attagene CIS-FACTORIAL M06 internal marker reporter; actives raise or lower the signal
Procedure, shortened: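 Fluorescence-labelled RT-PCR products from cis-promoter reporter units, cut with HpaI and resolved by capillary electrophoresis, give the signal. Cells are human HepG2, dosed for 24 h. Serves as background control, fitted relative to DMSO.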

[6] = target: Hypoxia-inducible factor 1-alpha (Homo sapiens) (UniProt Q16665); assay: ATG_HIF1a_CIS: Attagene CIS-FACTORIAL HepG2 Assay for human Hypoxia Inducible Factor 1 (HIF1A) (AID 2282951); details: HepG2 Attagene cis-factorial HIF1a reporter transcription; actives raise or lower the signal
Sequence of Hypoxia-inducible factor 1-alpha (Homo sapiens) (Q16665 whole entry, looked up): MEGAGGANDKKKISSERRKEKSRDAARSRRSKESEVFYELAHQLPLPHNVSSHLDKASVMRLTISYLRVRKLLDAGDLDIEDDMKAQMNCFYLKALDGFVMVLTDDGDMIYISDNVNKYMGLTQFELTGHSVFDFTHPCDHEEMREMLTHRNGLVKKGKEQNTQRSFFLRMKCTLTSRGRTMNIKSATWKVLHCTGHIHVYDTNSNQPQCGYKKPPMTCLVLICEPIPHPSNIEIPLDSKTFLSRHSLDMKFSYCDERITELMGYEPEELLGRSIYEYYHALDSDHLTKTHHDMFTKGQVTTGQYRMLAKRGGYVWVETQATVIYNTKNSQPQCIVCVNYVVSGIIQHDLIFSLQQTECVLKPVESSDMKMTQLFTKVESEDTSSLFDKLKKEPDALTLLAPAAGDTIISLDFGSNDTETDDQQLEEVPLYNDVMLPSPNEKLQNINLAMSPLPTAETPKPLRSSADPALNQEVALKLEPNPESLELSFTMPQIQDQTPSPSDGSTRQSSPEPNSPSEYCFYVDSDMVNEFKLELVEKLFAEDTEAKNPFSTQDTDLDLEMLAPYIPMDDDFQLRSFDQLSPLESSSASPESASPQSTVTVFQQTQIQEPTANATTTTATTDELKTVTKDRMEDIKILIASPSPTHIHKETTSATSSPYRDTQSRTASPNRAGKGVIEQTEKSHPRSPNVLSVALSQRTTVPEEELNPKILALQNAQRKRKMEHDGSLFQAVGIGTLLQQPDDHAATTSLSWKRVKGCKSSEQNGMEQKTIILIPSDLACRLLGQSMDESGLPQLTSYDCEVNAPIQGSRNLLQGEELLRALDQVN
Procedure, shortened: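 After 24 h chemical exposure of reporter-transfected HepG2 cells, reporter cDNA was PCR-amplified, labelled by 6-FAM primer extension (2 min 95 C, 20 s 68 C, 10 min 72 C), HpaI-cut (2 h, 37 C) and analysed by CE.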

[7] = target: Hepatocyte nuclear factor 6 (Homo sapiens) (UniProt Q9UBC0); assay: ATG_HNF6_CIS: Attagene CIS-FACTORIAL HepG2 Assay for human Hepatocyte Nuclear Factor 6 (HNF6) (AID 2282952); details: HepG2 Attagene cis-factorial HNF6 reporter transcription; actives raise or lower the signal
Sequence of Hepatocyte nuclear factor 6 (Homo sapiens) (Q9UBC0 whole entry, looked up): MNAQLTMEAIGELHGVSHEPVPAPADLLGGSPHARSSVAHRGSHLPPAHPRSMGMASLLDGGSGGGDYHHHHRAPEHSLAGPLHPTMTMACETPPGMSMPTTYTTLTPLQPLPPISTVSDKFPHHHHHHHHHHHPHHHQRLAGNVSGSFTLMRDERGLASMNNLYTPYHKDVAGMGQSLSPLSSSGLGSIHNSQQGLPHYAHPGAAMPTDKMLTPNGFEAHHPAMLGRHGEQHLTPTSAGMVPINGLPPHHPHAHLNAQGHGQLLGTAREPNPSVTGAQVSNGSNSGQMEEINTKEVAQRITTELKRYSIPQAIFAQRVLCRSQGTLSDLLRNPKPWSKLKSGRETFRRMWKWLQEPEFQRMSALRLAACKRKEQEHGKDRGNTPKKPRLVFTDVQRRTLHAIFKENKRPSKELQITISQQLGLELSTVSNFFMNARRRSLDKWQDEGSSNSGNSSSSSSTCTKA
Procedure, shortened: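 HepG2, transient MRTU transfection (cis promoters); 24 h chemical exposure; total RNA → oligo(dT) RT → PCR → 6-FAM labelling → HpaI cut → CE; bidirectional fit vs DMSO.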

[8] = ATG_MRE_CIS: Attagene CIS-FACTORIAL HepG2 Assay for human Metal Responsive Element (MRE) (AID 2282954); details: HepG2 MRE cis-reporter transcription, Attagene multiplex; actives raise or lower the signal
Procedure, shortened: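 HepG2 cells transiently transfected with cis-element-driven reporter units; mRNA measured 24 h after dosing. Reporter transcripts quantified by RT-PCR, FAM labelling, HpaI digestion and capillary electrophoresis; bidirectional fit versus DMSO.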

[9] = ATG_PBREM_CIS: Attagene CIS-FACTORIAL HepG2 Assay for human Phenobarbital-responsive Enhancer Module (PBREM) (AID 2282955); details: HepG2 PBREM cis-reporter, Attagene multiplexed transcription; actives raise or lower the signal
Procedure, shortened: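 Measures endogenous factor action on a phenobarbital-responsive enhancer module. HepG2 transiently carrying cis reporters, 24 h treatment, mRNA read-out by RT-PCR plus capillary electrophoresis.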

[10] = target: Paired box protein Pax-6 (Homo sapiens) (UniProt P26367); assay: ATG_Pax6_CIS: Attagene CIS-FACTORIAL HepG2 Assay for human Paired Box 6 (PAX6) (AID 2282956); details: HepG2 CIS-FACTORIAL PAX6 reporter transcription, RNA readout; actives raise or lower the signal
Sequence of Paired box protein Pax-6 (Homo sapiens) (P26367 whole entry, looked up): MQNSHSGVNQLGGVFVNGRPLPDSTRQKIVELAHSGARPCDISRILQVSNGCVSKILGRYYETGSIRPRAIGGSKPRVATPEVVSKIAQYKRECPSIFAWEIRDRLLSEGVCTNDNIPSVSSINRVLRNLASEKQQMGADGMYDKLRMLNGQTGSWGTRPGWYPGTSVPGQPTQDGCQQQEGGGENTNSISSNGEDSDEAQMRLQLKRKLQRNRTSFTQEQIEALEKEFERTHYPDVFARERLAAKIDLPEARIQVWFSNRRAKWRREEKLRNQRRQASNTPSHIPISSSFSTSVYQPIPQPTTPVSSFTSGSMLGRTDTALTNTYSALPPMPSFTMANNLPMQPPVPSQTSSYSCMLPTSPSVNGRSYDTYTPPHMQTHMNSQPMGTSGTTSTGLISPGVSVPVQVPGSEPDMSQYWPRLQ
Procedure, shortened: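 Transient MRTU transfection of HepG2 → compound exposure 24 h → TriZol RNA, oligo(dT) RT → PCR, 6-FAM primer extension, HpaI cut → capillary electrophoresis; activity fitted both directions against DMSO.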

[11] = ATG_PXRE_CIS: Attagene CIS-FACTORIAL HepG2 Assay for human Pregnane X Receptor Element (PXRE) (AID 2282957); details: HepG2 Attagene CIS-FACTORIAL PXRE reporter, mRNA; actives raise or lower the signal
Procedure, shortened: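 Transfect HepG2 with MRTUs (cis promoter elements); dose chemical, incubate 24 h; isolate RNA, RT with oligo(dT), PCR, 6-FAM label, HpaI cut, CE. Gain/loss fit vs DMSO.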

[12] = ATG_PPRE_CIS: Attagene CIS-FACTORIAL HepG2 Assay for human Peroxisome Proliferator-activated Response Element (PPRE) (AID 2282958); details: HepG2 PPRE cis-element reporter, Attagene transcription factor profiling; actives raise or lower the signal
Procedure, shortened: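 PPRE activity in HepG2: transient cis-reporter transfection, 24 h compound incubation, reporter mRNA by RT-PCR and CE fluorescence; gain/loss fitted against DMSO.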

[13] = ATG_RORE_CIS: Attagene CIS-FACTORIAL HepG2 Assay for human RAR-related Orphan Receptor Element (RORE) (AID 2282959); details: HepG2 Attagene cis-factorial RORE reporter, mRNA; actives raise or lower the signal
Procedure, shortened: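 A 24-hour exposure of transfected HepG2 hepatoma cells precedes RNA isolation and reporter RT-PCR. Labeled products are digested with HpaI and resolved by capillary electrophoresis, with gain or loss of signal scored relative to DMSO.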

[14] = target: Transcription factor Sp1 (Homo sapiens) (UniProt P08047); assay: ATG_Sp1_CIS: Attagene CIS-FACTORIAL HepG2 Assay for human Specificity Protein 1 (Sp1) (AID 2282961); details: HepG2 Sp1 cis-reporter transcription, actives raise or lower the signal
Sequence of Transcription factor Sp1 (Homo sapiens) (P08047 whole entry, looked up, the tested form may be a part): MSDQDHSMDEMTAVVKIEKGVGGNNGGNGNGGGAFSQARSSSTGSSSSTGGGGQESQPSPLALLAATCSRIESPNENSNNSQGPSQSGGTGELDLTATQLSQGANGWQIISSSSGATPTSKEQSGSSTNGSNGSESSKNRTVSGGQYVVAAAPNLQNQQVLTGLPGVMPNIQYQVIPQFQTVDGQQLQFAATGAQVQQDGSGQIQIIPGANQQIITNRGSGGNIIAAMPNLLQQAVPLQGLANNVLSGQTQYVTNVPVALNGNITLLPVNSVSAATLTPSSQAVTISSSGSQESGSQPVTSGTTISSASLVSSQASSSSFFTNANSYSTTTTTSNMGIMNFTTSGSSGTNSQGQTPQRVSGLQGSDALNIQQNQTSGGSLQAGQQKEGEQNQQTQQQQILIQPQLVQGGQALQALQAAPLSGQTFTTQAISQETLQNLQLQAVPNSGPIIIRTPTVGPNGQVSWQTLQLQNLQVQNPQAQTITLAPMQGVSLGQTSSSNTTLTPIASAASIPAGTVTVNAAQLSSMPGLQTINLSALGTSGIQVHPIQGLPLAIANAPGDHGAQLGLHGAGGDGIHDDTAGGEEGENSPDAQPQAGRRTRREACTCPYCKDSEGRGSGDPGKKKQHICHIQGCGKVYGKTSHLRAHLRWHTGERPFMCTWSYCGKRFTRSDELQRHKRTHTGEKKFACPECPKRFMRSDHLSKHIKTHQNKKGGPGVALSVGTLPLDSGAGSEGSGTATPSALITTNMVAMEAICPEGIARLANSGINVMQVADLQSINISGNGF
Procedure, shortened: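 Liver-derived HepG2 cells, cis-element reporter library, 24 h treatment; RNA isolated, cDNA amplified with reporter-specific primers, FAM-labeled fragments sized on capillary analyzer. DMSO baseline, bidirectional curve fit.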

[15] = target: Signal transducer and activator of transcription 3 (Homo sapiens) (UniProt P40763); assay: ATG_STAT3_CIS: Attagene CIS-FACTORIAL HepG2 Assay for human Signal Transducer and Activator of Transcription 3 (STAT3) (AID 2282963); details: HepG2, Attagene cis-factorial STAT3 reporter transcription; actives raise or lower the signal
Sequence of Signal transducer and activator of transcription 3 (Homo sapiens) (P40763 whole entry, looked up): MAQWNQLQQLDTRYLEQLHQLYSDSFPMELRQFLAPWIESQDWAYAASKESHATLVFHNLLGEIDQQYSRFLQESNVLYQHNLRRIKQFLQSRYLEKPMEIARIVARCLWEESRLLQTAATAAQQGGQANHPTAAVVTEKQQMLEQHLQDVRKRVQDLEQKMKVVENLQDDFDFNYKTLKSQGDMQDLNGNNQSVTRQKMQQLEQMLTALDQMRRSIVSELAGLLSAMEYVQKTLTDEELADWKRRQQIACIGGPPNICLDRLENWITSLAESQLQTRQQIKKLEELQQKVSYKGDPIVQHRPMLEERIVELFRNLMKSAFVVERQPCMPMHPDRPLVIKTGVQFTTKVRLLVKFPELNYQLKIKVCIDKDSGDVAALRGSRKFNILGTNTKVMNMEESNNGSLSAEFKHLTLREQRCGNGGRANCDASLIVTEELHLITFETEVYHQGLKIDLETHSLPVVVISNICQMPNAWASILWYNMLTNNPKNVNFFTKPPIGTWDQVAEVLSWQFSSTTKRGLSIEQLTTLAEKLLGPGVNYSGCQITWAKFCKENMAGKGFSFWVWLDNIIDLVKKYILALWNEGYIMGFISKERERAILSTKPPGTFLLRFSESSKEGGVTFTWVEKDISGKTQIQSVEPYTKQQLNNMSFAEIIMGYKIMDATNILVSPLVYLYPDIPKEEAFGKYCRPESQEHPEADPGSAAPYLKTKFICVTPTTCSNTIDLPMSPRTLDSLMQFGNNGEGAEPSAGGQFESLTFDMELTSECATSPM
Procedure, shortened: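 HepG2 cells transiently transfected with multiple cis-element-driven reporter units report endogenous transcription factor activity. After 24 h compound exposure, reporter mRNA is measured by RT-PCR, 6-FAM labelling, HpaI digestion and capillary electrophoresis. Fitted bidirectionally versus DMSO.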

[16] = ATG_TA_CIS: Attagene CIS-FACTORIAL HepG2 Assay for human TA Basal Promoter (AID 2282964); details: HepG2 Attagene CIS-factorial TA basal promoter reporter; actives raise or lower the signal
Procedure, shortened: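 Multiplexed mRNA reporter assay, HepG2, 24 h. Reporter cDNA amplified, 6-FAM primer-extended, HpaI-cut, CE-sized; DMSO = negative control and baseline.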

[17] = ATG_TCF_b_cat_CIS: Attagene CIS-FACTORIAL HepG2 Assay for human T-Cell-Factor with beta-catenin (TCF/b-cat) (AID 2282965); details: HepG2 TCF/beta-catenin cis-reporter transcription, actives raise or lower the signal
Procedure, shortened: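 HepG2 cells transiently transfected with cis-promoter-driven multiplexed reporter units; reporter mRNA measured 24 h after dosing by RT-PCR, FAM labelling, HpaI digestion and capillary electrophoresis. Bidirectional fitting relative to DMSO baseline.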

[18] = target: Heat shock factor protein 1 (Homo sapiens) (UniProt Q00613); assay: ATG_HSE_CIS: Attagene CIS-FACTORIAL HepG2 Assay for human Heat Shock Transcription Factor 1 (HSE) (AID 2282953); details: HepG2 HSE cis-reporter, Attagene RNA transcription; actives raise or lower the signal
Sequence of Heat shock factor protein 1 (Homo sapiens) (Q00613 whole entry, looked up): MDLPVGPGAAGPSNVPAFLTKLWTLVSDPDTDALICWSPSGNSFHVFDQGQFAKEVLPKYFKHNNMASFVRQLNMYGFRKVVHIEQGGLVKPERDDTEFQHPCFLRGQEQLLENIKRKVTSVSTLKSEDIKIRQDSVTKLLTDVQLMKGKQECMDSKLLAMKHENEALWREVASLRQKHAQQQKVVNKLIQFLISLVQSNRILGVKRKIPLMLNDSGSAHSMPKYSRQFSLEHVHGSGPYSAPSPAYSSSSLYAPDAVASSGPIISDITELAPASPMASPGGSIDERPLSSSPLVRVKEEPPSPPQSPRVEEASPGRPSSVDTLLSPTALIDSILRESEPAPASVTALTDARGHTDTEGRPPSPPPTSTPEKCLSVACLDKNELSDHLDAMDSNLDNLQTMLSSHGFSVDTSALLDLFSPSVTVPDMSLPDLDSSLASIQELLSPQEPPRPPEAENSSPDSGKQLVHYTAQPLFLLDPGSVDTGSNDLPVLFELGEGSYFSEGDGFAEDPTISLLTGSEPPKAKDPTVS
Procedure, shortened: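 After a 24 h incubation with test chemical, transfected HepG2 cells were harvested for RNA; reporter transcripts were measured by RT-PCR and capillary electrophoresis. Values reflect gain or loss of signal relative to DMSO.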

[19] = ATG_Sox_CIS: Attagene CIS-FACTORIAL HepG2 Assay for human SRY-box transcription factor (SOX) (AID 2282960); details: HepG2 Attagene cis-factorial SOX reporter, mRNA; actives raise or lower the signal
Procedure, shortened: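 HepG2, cis reporter units, 24 h exposure. Reporter mRNA: RT-PCR → FAM labelling → HpaI → CE fluorescence. Bidirectional fit vs DMSO.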

[20] = ATG_SREBP_CIS: Attagene CIS-FACTORIAL HepG2 Assay for human Sterol Regulatory Element Binding (SREBP) (AID 2282962); details: HepG2 Attagene cis-factorial SREBP reporter, mRNA; actives raise or lower the signal
Procedure, shortened: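 Transfected HepG2 (cis-regulated reporter library, endogenous TFs) → compound 24 h → total RNA → oligo(dT) RT → reporter-specific PCR → FAM primer extension, HpaI cut → CE fluorescence. Fit bidirectional vs DMSO.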

Measured: AC50

CC1=CC(=O)NS(=O)(=O)O1
inactive: [1] | [2] | [3] | [4] | [5] | [6] | [7] | [8] | [9] | [10] | [12] | [13] | [14] | [15] | [16] | [17]
active: [11] 55.8 µM

OCc1cccnc1
inactive: [1] | [2] | [3] | [4] | [5] | [7] | [18] | [8] | [10] | [13] | [19] | [14] | [20] | [15] | [16] | [17]

CCCC(=O)c1cc(O)c(O)cc1O
inactive: [1] | [2] | [3] | [4] | [5] | [6] | [7] | [8] | [10] | [11] | [12] | [13] | [19] | [14] | [20] | [15] | [16] | [17]

CC(C)=CCCC(C)CC=O (stereo not given)
inactive: [1] | [2] | [3] | [4] | [5] | [7] | [8] | [10] | [11] | [13] | [19] | [14] | [20] | [15] | [16] | [17]

C[Si](O[Si](C)(C)C)O[Si](C)(C)C
inactive: [1] | [2] | [3] | [5] | [6] | [7] | [18] | [8] | [10] | [12] | [19] | [14] | [20] | [15] | [16] | [17]

CCCCCCOC(=O)CC
inactive: [1] | [2] | [3] | [5] | [6] | [7] | [18] | [8] | [9] | [10] | [11] | [12] | [19] | [14] | [20] | [15] | [16] | [17]

COc1cccc(OC)c1
inactive: [1] | [2] | [3] | [4] | [5] | [6] | [7] | [8] | [9] | [10] | [11] | [12] | [19] | [14] | [15] | [16] | [17]

CCC(=O)/C=C/C1C(C)=CCCC1(C)C (stereo not given)
inactive: [1] | [2] | [3] | [4] | [5] | [6] | [7] | [8] | [10] | [13] | [19] | [14] | [20] | [16] | [17]
active: [11] 4.76 µM | [12] 35 µM
